According to ChEMBL document CHEMBL1157539, “Thousands of chemical starting points for antimalarial lead identification” (Nature, 2010):

Columns and labels:
Assay type in all cases: functional
[1] = tested on: Plasmodium falciparum; assay: GSK_TCMDC: Inhibition of Plasmodium falciparum 3D7 in whole red blood cells, using parasite LDH activity as an index of growth. Test compounds present at 2uM
[2] = tested on: Plasmodium falciparum; assay: GSK_TCMDC: Inhibition of Plasmodium falciparum Dd2 in whole red blood cells, using parasite LDH activity as an index of growth. Test compounds present at 2uM
[3] = tested on: HepG2; assay: GSK_TCMDC: Percent inhibition of human HepG2 cell line. Test compounds present at 10uM.

| SMILES | Inhibition [1] [%] | Inhibition [2] [%] | Inhibition [3] [%] |
| --- | --- | --- | --- |
| COc1cc(Nc2nccc(N3CCC(NC(=O)c4cccc(C#N)c4)C3)n2)cc(OC)c1OC (centres undefined) | 91 | 76 | 13 |
| Brc1cc2c(cc1C=NNc1nc(=Nc3ccccc3)[nH]c(=Nc3ccccc3)[nH]1)OCO2 | 100 | 32 | 0 |
| O=C(N[C@H]1CCN(CCc2ccc(O[C@H]3CCNC3)c(Br)c2)C1)c1ccc(Cl)c(Cl)c1.O=C(O)C(F)(F)F | 100 | 0 | 28 |
| Brc1cc(CNCCCNc2nc3ccccc3[nH]2)sc1Br.Cl | 100 | 21 | 10 |
| CCc1nnc2sc(-c3cccc(NC(=O)c4ccc(OC)c(Cl)c4)c3)nn12 | 92 | 55 | 3 |
| O=S(=O)(c1c(Cl)cc(Cl)cc1Cl)N1CCCCC(c2ccc(Cl)cc2)=N1 | 95 | 93 | 11 |
| Cl.O=C(c1ccc(-c2ccc(Cl)cc2)o1)N1CCc2cc3nccc(N4CCN5CCC[C@H]5C4)c3cc21 | 100 | 86 | 1 |
| COCCOc1cccc(CN2CCC(c3cc4nc(C)cc(C(F)(F)F)n4n3)C2)c1.O=C(O)CC(O)(CC(=O)O)C(=O)O (centres undefined) | 85 | 74 | 25 |
| N/C(=N\c1cccc(Cc2ccccc2)n1)NCc1ccccc1 | 85 | 52 | 57 |
| [O-][s+]1c(Cl)c(-c2ccc(Cl)cc2)c2ccc(Cl)cc21 (centres undefined) | 91 | 99 | 33 |
| COc1cccc(CNC(=O)c2cccc(-c3ccc(CN4CCC(N5CCCC5)CC4)cc3)n2)c1.O=C(O)C(F)(F)F | 100 | 76 | 16 |
| CN(C)CCN(C)Cc1ccc(-c2ccc3c(Nc4ccc(Cl)cc4F)ccnc3c2)o1 | 100 | 76 | 20 |
| Cc1cc(=NN=Cc2ccccc2Cl)c2ccccc2[nH]1 | 100 | 30 | 0 |
| N#CC(c1ccc(Cl)cc1)c1ccc2c(C(F)(F)F)cc(C(F)(F)F)nc2n1 (centres undefined) | 97 | 54 | 68 |
| COc1ccc(CCCc2nc(N)nc(N)c2-c2ccc(Cl)cc2)cc1 | 94 | 0 | 65 |
| O=C(/C=C/c1ccc(Cl)c(Cl)c1)NCCCCCN1CCCN(C(=O)Nc2ccc(OC(F)F)cc2)CC1 | 99 | 0 | 39 |
| CN1CCC(N2CCN(Cc3cccc(-c4ccc(-c5nc6cc(F)ccc6[nH]5)cc4)c3)CC2)CC1.O=C(O)C(F)(F)F | 100 | 100 | 92 |
| CN1CCN(CCCN(Cc2cccc(-c3cccc(CNCc4ccc5c(c4)OCO5)c3)c2)C(=O)CCC2CCCC2)CC1.O=C(O)C(F)(F)F | 98 | 80 | 85 |
| Cc1ccnc(NC(c2cccc(OCc3ccccc3)c2)c2ccc3cccnc3c2O)c1 (centres undefined) | 95 | 88 | 26 |
| CC(C)(C)c1ccc(NC(=O)c2ccc(CN3CCCN(Cc4cccc(O)c4)CC3)cc2)cc1.O=C(O)C(F)(F)F | 100 | 62 | 54 |
| CCOC(=O)c1cn(CC)c2cc(F)c(OC3CC4CCC3(C)C4(C)C)cc2c1=O (centres undefined) | 91 | 70 | 0 |

| SMILES | Inhibition [1] [%] | Inhibition [2] [%] | Inhibition [3] [%] |
| --- | --- | --- | --- |
| Cl.NC[C@H](CC1CCCCC1)NC(=O)c1ccc(-c2ccnc3[nH]ccc23)s1 | 98 | 4 | 39 |
| O=C(Nc1cc(C(F)(F)F)ccc1Cl)c1ccc(Cn2cc(Br)cn2)cc1 | 91 | 67 | 24 |
| C=CCNC(=O)CCCNC(=N)N.Cl | 98 | 12 | 0 |
| O=C(/C=C/c1ccc(Cl)c(Cl)c1)NCCCCCN1CCC(NC(=O)Nc2cccc(F)c2)CC1 | 100 | 6 | 30 |
| CSc1ccc(CN2CCC(NC(=O)c3ccc(-c4cccc(C(F)(F)F)c4)s3)CC2)cc1.O=C(O)C(F)(F)F | 90 | 9 | 68 |
| O=C(NCc1ccc(C(=O)NC2CCCCC2)cc1)c1ccc(O)c(-c2ccc(Cl)c(Cl)c2)c1 | 93 | 0 | 5 |
| COc1cc(Cc2cnc(N)nc2N)ccc1OCc1ccc(-c2ccccc2C#N)cc1 | 93 | 3 | 32 |
| OC(CNc1ccnc(Nc2ccc(Cl)cc2)n1)c1cccc(C(F)(F)F)c1 (centres undefined) | 100 | 84 | 9 |
| COc1cc2nc(N3CCC(CNC(=O)/C=C/c4ccccc4F)CC3)nc(N)c2cc1OC.Cl | 100 | 88 | 0 |
| CSCCC(C(=O)O)N1C(=O)c2ccccc2C1=O (centres undefined) | 91 | 0 | 0 |
| CO/C(=C\C=C\c1cc2cc(Cl)c(Cl)cc2[nH]1)C(=O)NCCCN1CC(C)N(C)CC1C (centres undefined) | 92 | 73 | 38 |
| CCCc1cc(OC)c(CC2c3cc(O)c(C)cc3CCN2C)cc1OC.Cl (centres undefined) | 99 | 89 | 32 |
| Cc1cc(NCCCCCCN)nc(Nc2ccc(Cl)cc2)n1 | 100 | 26 | 25 |
| COc1cccc(CNCC(C)(C)c2nc(-c3ccc(Cl)c(O)c3)c(-c3ccncc3)[nH]2)c1.Cl | 100 | 98 | 74 |
| Cc1ccc2[nH]c(-c3cc(-c4cccc(CCN5CCOCC5)c4)cnc3N)nc2c1.O=C(O)C(F)(F)F | 100 | 99 | 50 |
| Cl.Oc1ccc(-c2ccccc2)cc1CNC1CCCCC1 | 95 | 100 | 24 |
| NC(=O)c1ccccc1Nc1nc(Nc2cc[nH]n2)ncc1Cl | 96 | 93 | 67 |
| COc1cccc(OC2CCN(C(=O)c3ccc(-c4ccc(N5CCCC5=O)cc4C)cc3)CC2)c1 | 85 | 80 | 42 |
| CC(C)CCN1CCC(Oc2ccc(NC(=O)c3ccsc3)cc2Cl)CC1.O=C(O)C(F)(F)F | 89 | 81 | 19 |
| CCN(CC)CCCNc1ncc2c(-c3ccc(NC(=O)Nc4cc(C(F)(F)F)ccc4F)cc3)nn(C)c2n1.O=C(O)C(F)(F)F | 99 | 74 | 81 |
| Cc1cc(N(C)C)nc(Nc2ccc(NC(=O)C3CCCCC3)cc2)n1 | 100 | 68 | 3 |

| SMILES | Inhibition [1] [%] | Inhibition [2] [%] | Inhibition [3] [%] |
| --- | --- | --- | --- |
| CNCCCn1c(N(C)C)nc2cc(-n3cnc4cc(-c5ccc(Cl)cc5)sc4c3=O)ccc21.O=C(O)C(F)(F)F | 86 | 27 | 39 |
| COCCOc1ccc(Nc2nccc(-c3c(-c4cccc(NC(=O)c5c(F)cccc5F)c4)nn4ccccc34)n2)cc1Cl | 99 | 97 | 53 |
| Cc1ccccc1C1CCN(C2CCC(NC(=O)/C=C/c3c[nH]c4ccccc34)CC2)CC1 (centres undefined) | 100 | 51 | 30 |
| CC(C)(C)COc1ccc2c(N)n[nH]c2c1.Cl | 90 | 8 | 31 |
| Cc1ccc(N2C(N)=NC(N)=NC2(C)C)cc1Cl.Cl | 90 | 77 | 66 |
| O=C(NC(Nc1ccc([N+](=O)[O-])cc1)C(Cl)(Cl)Cl)c1ccc(Cl)cc1 (centres undefined) | 98 | 94 | 21 |
| [O-][S+]1c2ccccc2Sc2ccccc21 | 99 | 0 | 48 |
| O=C(C1CCCCC1)N1CCOC(CCN2CCC(c3ccccc3)CC2)(c2ccc(Cl)c(Cl)c2)C1 (centres undefined) | 92 | 86 | 6 |
| CCC(=O)NC(c1ccco1)c1cc(Cl)c2cccnc2c1O (centres undefined) | 89 | 74 | 58 |
| O=C(/C=C/c1ccc(Cl)c(Cl)c1)NCCCCCCN1CCN(C(=O)Nc2cc(Cl)nc(Cl)c2)CC1 | 100 | 0 | 15 |
| O=C(NCCN1CCCC1)c1cc(-c2ccc(Cl)c(O)c2)c(-c2ccncc2)o1 | 92 | 0 | 0 |
| CC(C)(C)NCCN(Cc1ccc(-c2ccc(C(F)(F)F)cc2)cc1)C(=O)Cn1c(SCc2ccc(F)cc2)nc(=O)c2c1CCC2.O=C(O)C(O)C(O)C(=O)O | 97 | 84 | 64 |
| O=C(NCCCN1CCC(Cc2ccccc2)CC1)c1cc2c(Cl)nc3ccccc3c2s1 | 98 | 40 | 22 |
| COc1ccc(CNC2CCN(C)CC2)cc1-c1ccc(S(=O)(=O)NC2CCC2)cc1.O=C(O)C(F)(F)F | 98 | 76 | 58 |
| COc1ccc(CN2CCCN(Cc3cccc(C(=O)Nc4ccc(C(C)(C)C)cc4)c3)CC2)cc1.O=C(O)C(F)(F)F | 98 | 3 | 46 |
| COc1ccc2nccc([C@@H](O)CN3CCC(NC(=O)[C@@H]4Cc5ccccc5CN4C(=O)OC(C)(C)C)CC3)c2c1 | 92 | 61 | 15 |
| O=S(=O)(c1cc(Cl)ccc1Cl)N1CCCCC(c2ccc(C(F)(F)F)cc2)=N1 | 87 | 68 | 15 |
| Oc1cccc(-c2cnc3ccc(NCc4ccc(F)cc4)nn23)c1 | 91 | 66 | 0 |
| O=C(O)C(F)(F)F.c1cncc(CCNCc2cccc(-c3ccc(-c4nc5ccccc5[nH]4)s3)c2)c1 | 100 | 97 | 8 |
| COc1ccc(-c2cc(-c3nc4cc(CN)ccc4[nH]3)c(=O)n(C)c2)cc1OC | 85 | 56 | 0 |
| COc1ccc2c(=NN=Cc3ccccc3)cc(C)[nH]c2c1 | 100 | 49 | 0 |
